Rows were chosen to be rich in hits. Some 2.3% of all compounds tested hit in one or more screens of this group.
Nrf2 block – Nrf2 qHTS screen for inhibitors; A549 ARE-Fluc reporter, luciferase luminescence, 18-24 h; Potency, µM (doses to about 46 µM), hits mostly inhibitors; hit rate 2.1% among 360,000; AID 504444, 2011; also: nearly all actives have a fitted effect of over 60% in size
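Reporter: ARE-Fluc in A549. Exposure: 18-24 h, 37 °C, 5% CO2, 5% FBS OPTI-MEM. Readouts: fluorescent cytotoxicity (CellTiter-Fluor), then luminescent Nrf2 signal after BugLite.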
Glioma ERSR ind – qHTS for Inducers of the Endoplasmic Reticulum Stress Response (ERSR) in Human Glioma: qHTS. hit rate 0.02% among 420,000. Potency, µM, most hits filed as activators. AID 602332, 2012. U87-MG GRP78 promoter luciferase reporter, 16 h; also: series mostly up to about 76 µM; nearly all actives have a fitted effect of over 35% in size
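Stably transfected U87-MG human glioma cells carrying a GRP78-based luminescent sensor were seeded at 1000 cells/well, pin-dosed with compounds and incubated 16 h. Luciferase reagent was then added, and end-point luminescence was read after 10 min at room temperature.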
miR-21 reporter – qHTS Assay for Modulators of miRNAs and/orActivators of miR-21. 340,000 tested, under 10 active. Potency, µM (highest dose often 38.3 µM), hits mostly activators. HeLa miR-21 FLuc reporter, luciferase, 48 h;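 also: miR-21 action dims this reporter so a rising signal means less miR-21 action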
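HeLa cells endogenously expressing miR-21, stably carrying CMV-driven firefly luciferase with a downstream miR-21 binding site, 2000 cells/well. Titrations up to approximately 40 uM, 48 hours; luciferase luminescence read.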
A549 viability – Nrf2 qHTS screen for inhibitors: counterscreen for cytotoxicity; A549 ARE-Fluc cells, CellTiter-Fluor viability, 18-24 h; Potency, µM (series often up to 46 µM), actives largely listed as inhibitors; hit rate 0.16% among 390,000; AID 504648, 2011
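A549 ARE-Fluc cells in 5% FBS OPTI-MEM, 5000 cells/well, rested 2 h then exposed to compounds in concentration-response for 18-24 h at 37 °C. Viability by CellTiter-Fluor fluorescence (Ex 405/Em 525) after 30 min; luciferase luminescence (BugLite, 15 min, RT) read afterwards.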
Nrf2 ARE act – qHTS of Nrf2 Activators | AREc32 ARE-luciferase reporter (MCF7-derived line), luminescence, 24 h | Potency, µM (titrated, usually from 46.1 µM), usual class: activators | AID 624171, 2012 | hit rate 0.31% among 410,000; also: nearly all actives have a fitted effect of over 65% in size
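Luciferase luminescence (Steady-Glo, 30 min at room temperature) served as the read-out of ARE activation in AREc32 cells treated with compounds for 24 hr at 37 deg C.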
Mito fusion act – qHTS Assay for Small Molecule Inhibitors of Mitochondrial Division or Activators of Mitochondrial Fusion | hit rate 0.23% among 320,000 | Potency, µM (top dose mostly 46.1 µM), usual class: activators | AID 485298, 2010 | S. cerevisiae fusion-defective mutant growth rescue, CellTiterGlo 48 h; also: nearly all actives have a fitted effect of over 45% in size
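Growth-rescue viability read-out: after 48 h at the non-permissive 37C in glycerol/ethanol YPEG, yeast mitochondrial fusion mutants are measured by CellTiterGlo luminescence; compounds (23 nl pinned per well) restoring growth score as division inhibitors or fusion activators.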
Large screens that a line does not name were inactive; ! = not confirmed by another sample. Calls follow the shape of the dose curve; as a rule, active = well fitted curve in the direction sought with a large enough effect; inconclusive = small, poorly fitted or top-dose-only effect, or another doubt; inactive = no such curve, though single readings can be large; an effect the other way counts as inactive or inconclusive.

COc1ccc(N2CCN(C(=O)CSc3c4c(nc5ccc(Cl)cc35)CCCC4)CC2)cc1	Nrf2 block inconclusive, Nrf2 ARE act inconclusive (no result: Mito fusion act)
Cc1ccc([N+](=O)[O-])c(C(=O)N/N=C/c2cccs2)c1	Nrf2 block 9.2µM
CC(=O)Oc1c(C)cc(Cl)cc1C(=O)Nc1ccc([N+](=O)[O-])cc1Cl	Nrf2 block 1.6µM, A549 viability 2.6µM
COc1ccc(Cl)cc1-n1c(=S)sc2c(=O)[nH]c(SCC(=O)NCCC(C)C)nc21	none
NNC(=O)C1=NOC2COC3(CCN(c4ncccn4)CC3)OCC12 (configuration not stated)	Nrf2 block inconclusive
CCCCn1c(SCC(=O)Nc2nnc(CC)s2)nc2c1c(=O)n(C)c(=O)n2C	Nrf2 block 8.2µM
c1ccc(Cn2c(-c3ccccc3)c[n+]3c2SCCC3)cc1	Nrf2 block 8.2µM
Cn1c(=O)n(C)c2cc([N+](=O)[O-])c(N3CCN(S(=O)(=O)c4ccc(C(C)(C)C)cc4)CC3)cc21	Nrf2 block inconclusive
CCC(=O)NC(Nc1c(C)n(C)n(-c2ccccc2)c1=O)C(Cl)(Cl)Cl (configuration not stated)	none
O=C(CN1C(=O)c2ccccc2S1(=O)=O)c1ccc(OC(F)F)cc1	Nrf2 block inconclusive
COc1cc(F)c(S(=O)(=O)N2CCCN(S(=O)(=O)c3cccc(N)c3)CC2)c(F)c1	Nrf2 block 26µM! (no result: Glioma ERSR ind, miR-21 reporter, Nrf2 ARE act, Mito fusion act)
Cc1ccc(C(=O)N/N=C/c2ccc([N+](=O)[O-])s2)cc1	Nrf2 block 16µM, miR-21 reporter inconclusive, A549 viability inconclusive
O=C(NCC(=O)N1CCN(Cc2c(F)cccc2Cl)CC1)c1cccc(Cl)c1	Nrf2 block inconclusive (no result: miR-21 reporter)
Cc1ccc(-c2nn(-c3ccccc3)cc2C2CC(c3ccccc3)=NN2C(=O)CCC(=O)O)cc1 (configuration not stated)	Nrf2 block 21µM
Nc1nc(N2CCCCC2)c2ncn(C3OC(CO)C(O)C3O)c2n1 (configuration not stated)	none (no result: Nrf2 block, miR-21 reporter, A549 viability, Mito fusion act)
Cc1ccc2[nH]c3c(NCc4ccco4)ncnc3c2c1	Nrf2 block inconclusive
O=S(=O)(NCC1CN(S(=O)(=O)c2c(F)cccc2F)C1)c1ccc2c(c1)OCCO2	Nrf2 block 12µM (no result: miR-21 reporter)
O=C(/C=C/c1cccc(Oc2ccccc2)c1)N1CCOCC1	none
c1coc(CNc2ncnc3c2oc2ccccc23)c1	Nrf2 block inconclusive, Nrf2 ARE act 1.6µM
Cc1cccc(OCC(=O)NCCCNC(=O)c2cccnc2)c1	Nrf2 block inconclusive
O=C(NCc1cccnc1)/C(=C\c1ccc(-c2cccc(Cl)c2)o1)S(=O)(=O)c1ccccc1	Nrf2 block 21µM, miR-21 reporter inconclusive, A549 viability 21µM, Nrf2 ARE act inconclusive
Cc1cccc(NC(=S)N/N=C/c2ccc([N+](=O)[O-])s2)c1	Nrf2 block 11µM, A549 viability inconclusive
CC(=O)Nc1ccc(S(=O)(=O)N2CCN(c3cc4c(cc3[N+](=O)[O-])n(C)c(=O)n4C)CC2)cc1	Nrf2 block 16µM
COC(=O)c1ccc(-c2csc(NC(=O)c3ccc(S(=O)(=O)N4CCc5ccccc5C4)cc3)n2)cc1	none
Cc1ccc(S(=O)(=O)CC2CSc3nc(N)cc(=O)n32)cc1 (configuration not stated)	none
Cc1cccc(NC(=O)Nc2nnc(N(C)C3CCCCC3)s2)c1C	Nrf2 block inconclusive (no result: Mito fusion act)
COc1cccc(/C=C2\SC(=S)N(CCC(=O)NC3C=CS(=O)(=O)C3)C2=O)c1 (configuration not stated)	Nrf2 ARE act inconclusive
O=C(Nc1nnc(C2CC2)o1)c1ccc(S(=O)(=O)N2CCc3ccccc3C2)cc1	Nrf2 block inconclusive, A549 viability inconclusive
O=C1CC(c2cc(F)ccc2F)c2cc3c(cc2N1)CCC3 (configuration not stated)	Nrf2 block inconclusive, Mito fusion act 7.1µM
CC(=O)N1c2ccc(S(=O)(=O)N3CCOCC3)cc2CC1C (configuration not stated)	none

From PubChem
